# Inconclusive results are not listed. A call without a number means that no potency is given here. Unmarked numbers belong to inactive results. Calls of active or inactive are those of the source. Calls follow the shape of the dose curve; as a rule, active = well fitted cell-killing curve with a large enough effect; inconclusive = small, poorly fitted or top-dose-only effect, or effect the other way; inactive = flat fitted curve, though single readings scatter.
# Tested on: HeLa
# Assay: Primary qHTS to identify gynecologic anti-cancer compounds using libraries of approved drugs and bioactive compounds (AID 1345084); also: nearly all actives have a fitted effect of over 55% in size
# Details: Gynecologic cancer cell panel viability, ATPlite luminescence, 48 h; series mostly up to 57.5 µM
# Outline: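 Measured: luminescence after ATPlite addition (15 min, RT). Exposure: 48 h, 37 C, 5% CO2.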
Structure (SMILES),Potency,"activity change, negative = cytotoxicity"
CNC12CC3C[C@@](C)(C1)C[C@](C)(C3)C2,inactive,–
COc1cccc2cc3c(c(O[C@@H]4O[C@H](CO[C@@H]5O[C@H](CO)[C@@H](O)[C@H](O)[C@H]5O)[C@@H](O)[C@H](O)[C@H]4O)c12)C(C)OC3=O (stereo not given in full),inactive,–
C/C(=C\CC[C@@H](C)[C@H]1CC(O)[C@@]2(C)C3CC[C@H]4C(C)(C)[C@@H](OC5OCC(O)C(O)C5OC5OC(CO)C(O)C(O)C5O)CC[C@@]45C[C@@]35CC(O)[C@]12C)C(=O)O (stereo not given in full),inactive,–
Cc1ccc(NC(=O)C(=O)NC2CC(C)(C)NC(C)(C)C2)cc1,inactive,–
C=CC(C)(C)C12C=C(OC)C(=O)N3C(C(C)C)C(=O)NC31N(OC)c1ccccc12 (stereo not given),inactive,–
O=S(=O)(NC1CCC(c2cc(F)ccc2F)(S(=O)(=O)c2ccc(Cl)cc2)CC1)C(F)(F)F (stereo not given),inactive,–
CC(C)=CCC[C@](C)(O[C@@H]1O[C@H](CO)[C@@H](O)[C@H](O)[C@H]1O)[C@H]1CC[C@]2(C)[C@@H]1[C@H](O)CC1[C@@]3(C)CC[C@H](O)C(C)(C)C3[C@@H](O[C@@H]3O[C@H](CO)[C@@H](O)[C@H](O)[C@H]3O[C@@H]3OC[C@@H](O)[C@H](O)[C@H]3O)C[C@]12C (stereo not given in full),–,9.51% [at 11.6 µM]
CC(=O)OC1CC2(C)C3=CCC4(C)C5C(O)C(O)C(C(C)C)C5(C)CCC4(C)C3CCC2C(C)(C)C1OC1OC(CO)C(O)C(O)C1O (stereo not given),inactive,–
CC1(C)CCCC2(C)C1CC(=O)C13CC(CCC12)C(O)(CO)C3 (stereo not given),inactive,–
CC1=CC(=O)C2(OC3OC(C)C(O)C(OC(=O)/C=C/c4ccccc4)C3O)C=COC(OC3OC(CO)C(O)C(O)C3O)C12 (stereo not given),inactive,–

# Source: PubChem BioAssay (NCATS)
